Experiment [1] addresses Estrogen receptor (Homo sapiens) (UniProt P03372). Kind of experiment: OT_ERa_GFPERaERE_0480: Odyssey Thera (OT) 8-hour HeLa Transcription Induction Assay for Estrogen Receptor (AID 2283381; active means hit-call score of the fitted dose curve at least 0.9, where 1 is the maximum; inactive means score below 0.9). In short, it runs like this:
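HeLa cells expressing GFP reporter under estrogen response element, imaged 8 h after dosing. GFP induction quantified by high-content fluorescence microscopy image analysis; gain of signal fitted versus DMSO.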

The target is the same in experiment [2]. Nature of the experiment: OT_ERa_GFPERaERE_0120: Odyssey Thera (OT) 2-hour HeLa Transcription Induction Assay for Estrogen Receptor (AID 2283382). The essentials: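 HeLa cells were dosed for 2 h, then GFP reporter induction was quantified by fluorescence microscopy with high-content image analysis. Gain of signal fitted against DMSO baseline.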
Experiment [3] addresses Bile acid receptor (Homo sapiens) (UniProt Q96RI1). Nature of the experiment: OT_FXR_FXRSRC1_1440: Odyssey Thera (OT) 24-hour HEK293T Protein-Complementation Assay for Farnesoid X receptor/SRC-1 Co-activator (AID 2283384). The essentials:
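HEK293T cells, 24 h after chemical dosing. FXR–SRC-1 coactivator interaction read as fluorescence from protein-fragment complementation of a split reporter. Gain of signal fitted against DMSO baseline.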

In experiment [4] the target is Retinoic acid receptor RXR-alpha (Homo sapiens) (UniProt P19793). Kind of experiment: OT_NURR1_NURR1RXRa_0480: Odyssey Thera (OT) 8-hour HEK293T Protein Complementation Assay for Nurr1/retinoid X receptor (RXR) (AID 2283385). The essentials:
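HEK293T cells expressing Nurr1 and RXRα fused to reporter fragments (protein-fragment complementation); fluorescence measured 8 h after dosing. Gain of signal fitted relative to DMSO.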

Experiment [5] deals with Peroxisome proliferator-activated receptor gamma (Homo sapiens) (UniProt P37231). Kind of experiment: OT_PPARg_PPARgSRC1_0480: Odyssey Thera (OT) 8-hour Protein-Complementation Assay for Peroxisome Proliferator-activated Receptor Gamma / SRC-1 Co-activator (AID 2283387).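 Further: nuclear to cytoplasmic split Venus YFP fluorescence ratio reporting PPARg SRC-1 interaction.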 In short, it runs like this: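 Split-YFP (IFP1/IFP2) PPARg/SRC-1 reporter, HEK293T, 37 °C, 5% CO2; 8 h compound; formaldehyde fix + Draq5; high-content imaging, N/C ratio, ≥350 cells/image, positive direction vs DMSO.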
Chain of Peroxisome proliferator-activated receptor gamma (Homo sapiens) (P37231 whole entry, looked up): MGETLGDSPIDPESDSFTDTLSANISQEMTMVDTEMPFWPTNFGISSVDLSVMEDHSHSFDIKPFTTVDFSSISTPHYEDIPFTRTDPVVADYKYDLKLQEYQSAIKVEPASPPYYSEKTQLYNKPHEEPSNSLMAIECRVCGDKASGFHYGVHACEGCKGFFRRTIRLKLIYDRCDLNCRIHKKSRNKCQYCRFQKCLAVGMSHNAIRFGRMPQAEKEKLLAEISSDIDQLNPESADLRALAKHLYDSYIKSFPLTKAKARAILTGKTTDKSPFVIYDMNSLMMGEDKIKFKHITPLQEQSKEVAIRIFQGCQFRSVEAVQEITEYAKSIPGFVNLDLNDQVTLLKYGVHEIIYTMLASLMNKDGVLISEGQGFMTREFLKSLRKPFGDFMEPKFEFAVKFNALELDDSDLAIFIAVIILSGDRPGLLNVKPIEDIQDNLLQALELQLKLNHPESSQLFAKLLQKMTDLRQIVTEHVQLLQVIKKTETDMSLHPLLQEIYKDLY

Experiment [6] shares this target. Nature of the experiment: OT_PPARg_PPARgSRC1_1440: Odyssey Thera (OT) 24-hour Protein-Complementation Assay for Peroxisome Proliferator-activated Receptor Gamma/ SRC-1 Co-activator (AID 2283388).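 Further: nuclear to cytoplasmic ratio of reconstituted Venus YFP fluorescence in fixed imaged cells.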 The essentials:
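Transient HEK293T, YFP fragments 1-158/159-239 (mutant IFP1/IFP2) fused to PPARg/SRC-1; 24 h dosing; fix 4% formaldehyde, Draq5; Opera imaging 488/635 nm; N/C ratio, gain vs DMSO.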

For experiment [7], the target named is Retinoic acid receptor RXR-alpha (Homo sapiens) (UniProt P19793). Nature of the experiment: OT_NURR1_NURR1RXRa_1440: Odyssey Thera (OT) 24-hour HEK293T Protein Complementation Assay for Nurr1/retinoid X receptor (RXR) (AID 2283386). In short, it runs like this: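 HEK293T protein-fragment complementation of Nurr1 and RXRα fused to reporter fragments; compounds 24 h. Fluorescence gain from reconstituted reporter fitted versus DMSO.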
Chain of Retinoic acid receptor RXR-alpha (Homo sapiens) (P19793 whole entry, looked up, the tested form may be a part): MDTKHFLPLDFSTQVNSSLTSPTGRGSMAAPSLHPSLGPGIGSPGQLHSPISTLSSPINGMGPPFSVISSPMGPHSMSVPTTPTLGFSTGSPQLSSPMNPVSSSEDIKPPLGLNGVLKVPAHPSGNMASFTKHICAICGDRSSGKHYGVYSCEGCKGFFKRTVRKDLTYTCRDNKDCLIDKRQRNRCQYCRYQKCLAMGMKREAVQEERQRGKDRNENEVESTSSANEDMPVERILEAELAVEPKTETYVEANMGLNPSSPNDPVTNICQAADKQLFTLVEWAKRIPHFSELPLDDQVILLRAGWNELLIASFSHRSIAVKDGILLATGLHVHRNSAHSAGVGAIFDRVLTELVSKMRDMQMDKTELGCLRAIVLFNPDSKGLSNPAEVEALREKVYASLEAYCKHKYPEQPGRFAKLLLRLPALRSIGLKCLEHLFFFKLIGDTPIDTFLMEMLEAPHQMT

In experiment [8] the target is Bile acid receptor (Homo sapiens) (UniProt Q96RI1). Kind of experiment: OT_FXR_FXRSRC1_0480: Odyssey Thera (OT) 8-hour HEK293T Protein-Complementation Assay for Farnesoid X receptor/SRC-1 Co-activator (AID 2283383). In short, it runs like this:
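HEK293T protein-fragment complementation assay: FXR and SRC-1 coactivator are fused to reporter fragments, and their interaction restores a fluorescent reporter. Readout was taken 8 h after dosing, with gain of signal fit relative to DMSO.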

The AC50 is the concentration at which the activity in the assay is half-maximal.

Results filed as inconclusive are left out. The source holds several records for some structures; these can differ, active in one and inactive in another. Active and inactive are the calls of the source. How the source made its calls, unless noted: active means hit-call score of the fitted dose curve at least 0.9, where 1 is the maximum; inconclusive means response in the unintended direction; inactive means score below 0.9.

Chain of Estrogen receptor (Homo sapiens) (P03372 whole entry, looked up): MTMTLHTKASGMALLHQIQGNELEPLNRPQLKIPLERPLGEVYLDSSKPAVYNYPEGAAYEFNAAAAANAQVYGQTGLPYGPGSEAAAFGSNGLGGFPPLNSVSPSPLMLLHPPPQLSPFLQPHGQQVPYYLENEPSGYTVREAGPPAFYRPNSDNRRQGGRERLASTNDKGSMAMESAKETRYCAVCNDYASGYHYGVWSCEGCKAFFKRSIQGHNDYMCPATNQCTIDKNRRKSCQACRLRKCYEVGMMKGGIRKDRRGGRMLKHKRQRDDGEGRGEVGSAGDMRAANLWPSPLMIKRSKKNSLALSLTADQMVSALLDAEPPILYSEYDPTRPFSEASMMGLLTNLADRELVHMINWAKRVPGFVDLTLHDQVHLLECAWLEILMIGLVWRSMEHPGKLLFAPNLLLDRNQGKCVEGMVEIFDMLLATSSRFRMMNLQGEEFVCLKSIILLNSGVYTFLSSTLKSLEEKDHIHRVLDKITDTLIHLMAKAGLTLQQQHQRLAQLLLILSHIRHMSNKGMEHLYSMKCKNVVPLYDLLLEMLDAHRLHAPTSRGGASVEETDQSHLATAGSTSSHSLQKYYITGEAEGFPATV
Chain of Bile acid receptor (Homo sapiens) (Q96RI1 whole entry, looked up, the tested form may be a part): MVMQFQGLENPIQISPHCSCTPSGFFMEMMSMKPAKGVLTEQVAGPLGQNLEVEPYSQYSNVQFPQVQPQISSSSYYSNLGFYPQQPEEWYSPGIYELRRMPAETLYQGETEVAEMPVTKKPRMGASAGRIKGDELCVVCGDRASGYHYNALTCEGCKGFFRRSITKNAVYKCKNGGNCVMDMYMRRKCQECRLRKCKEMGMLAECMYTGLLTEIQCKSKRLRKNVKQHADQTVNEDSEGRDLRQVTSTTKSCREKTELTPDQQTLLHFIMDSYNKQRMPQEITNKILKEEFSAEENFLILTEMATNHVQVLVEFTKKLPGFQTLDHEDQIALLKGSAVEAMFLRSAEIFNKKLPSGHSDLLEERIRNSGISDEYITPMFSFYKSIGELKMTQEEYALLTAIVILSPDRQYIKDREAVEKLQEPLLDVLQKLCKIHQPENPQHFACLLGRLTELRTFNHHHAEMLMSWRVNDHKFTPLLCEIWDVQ

Consider `CC(CO)OC(C)CO` (configuration not stated) (tested in a mixture with another compound), for which the compound was classed as inactive in experiment [1], in experiment [2], in experiment [3], in experiment [4], in experiment [5] and in experiment [6].

For `CCCc1cc(=O)[nH]c(=S)[nH]1`, the compound was classed as inactive in experiment [1], in experiment [2], in experiment [4], in experiment [7], in experiment [5] and in experiment [6].

As to `O=C(O)CCCCC(=O)O`, the call in experiment [1], in experiment [2], in experiment [8], in experiment [3], in experiment [4] and in experiment [7] was inactive. In addition, the compound was called inactive in experiment [5] and in experiment [6].

Regarding `CCNc1cccc(C)c1`, the compound was called inactive in experiment [1], in experiment [2], in experiment [4], in experiment [7], in experiment [5] and in experiment [6].

For the compound `CC1=C(/C=C/C(C)=C/C=C/C(C)=C/CO)C(C)(C)CCC1`, the compound was called inactive in experiment [1], in experiment [2], in experiment [4], in experiment [7], in experiment [5] and in experiment [6]. Also, the results for the AC50 in experiment [4] and in experiment [7] were 18.5 µM (active) and 79.3 µM (active), respectively.

Consider `Cc1ccc(Cl)cc1`, for which the call in experiment [1], in experiment [2], in experiment [8], in experiment [4], in experiment [7] and in experiment [5] was inactive. Moreover, in experiment [6], the outcome was inactive.

Turning to `NS(=O)(=O)c1cc2c(cc1Cl)NCNS2(=O)=O`, the compound was called inactive in experiment [1], in experiment [2], in experiment [8], in experiment [4], in experiment [7] and in experiment [5]. Further, in experiment [6], the call was inactive.

Regarding `C1CCC(SSC2CCCCC2)CC1`, the call in experiment [1], in experiment [2], in experiment [4], in experiment [5] and in experiment [6] was inactive. Besides, in experiment [4], the concentration at half-maximal activity (AC50) is 79.5 µM (active).

As for `CC1(C)CC(N=C=O)CC(C)(CN=C=O)C1` (configuration not stated), the call in experiment [1], in experiment [2], in experiment [8], in experiment [3], in experiment [4] and in experiment [7] was inactive. Moreover, the result in experiment [5] and in experiment [6] was inactive.

As to `C[Si]1(C)O[Si](C)(C)O[Si](C)(C)O[Si](C)(C)O1`, the call in experiment [1], in experiment [2], in experiment [8], in experiment [4], in experiment [5] and in experiment [6] was inactive.

As to `Nc1ccc(S(=O)(=O)c2ccc(N)cc2)cc1`, the compound was classed as inactive in experiment [1], in experiment [2], in experiment [8], in experiment [3], in experiment [4] and in experiment [7]. The compound was classed as inactive in experiment [5] and in experiment [6].

For `CCCCCCCCCCCCCO`, the outcome in experiment [1], in experiment [2], in experiment [4], in experiment [5] and in experiment [6] was inactive. In addition, the AC50 in experiment [4] is 67.5 µM (active).

For the compound `NCCO`, the compound was called inactive in experiment [1], in experiment [2], in experiment [4] and in experiment [7].

Consider `O=C(OCCCCCOC(=O)c1ccccc1)c1ccccc1`, for which the call in experiment [1], in experiment [2], in experiment [4], in experiment [5] and in experiment [6] was inactive. Also, the AC50 in experiment [4] is 72.2 µM (active).

Turning to `CCCCCCCCCCCCCCCCCC(=O)O`, the compound was called inactive in experiment [1], in experiment [2], in experiment [4], in experiment [7], in experiment [5] and in experiment [6].

Turning to `NC(=O)Cn1c(=O)cc(CCN2CCN(c3nccc4sccc34)CC2)c2ccc(F)cc21`, the outcome in experiment [1], in experiment [2], in experiment [8], in experiment [3], in experiment [5] and in experiment [6] was inactive.

`CCc1c(C(=O)NN2CCCCC2)nn(-c2ccc(Cl)cc2Cl)c1-c1ccc(Br)cc1`: the call in experiment [1], in experiment [2], in experiment [8], in experiment [4], in experiment [5] and in experiment [6] was inactive. Further, the AC50 in experiment [3] is 1.28 µM (active).

Consider `CCCCCCCCCCCC(=O)OC`, for which the outcome in experiment [1], in experiment [2], in experiment [8], in experiment [3], in experiment [4] and in experiment [5] was inactive. For the same compound, the call in experiment [6] was inactive.

As for `Cc1cc(=O)[nH]c(=S)[nH]1`, the call in experiment [1], in experiment [2], in experiment [8], in experiment [3], in experiment [4] and in experiment [7] was inactive. Moreover, the outcome in experiment [5] and in experiment [6] was inactive.

In the case of `FC(F)(F)C(F)(F)C(F)(F)C(F)(F)C(F)(F)C(F)(F)CCI`, the call in experiment [1], in experiment [2], in experiment [4], in experiment [7], in experiment [5] and in experiment [6] was inactive.

The values are drawn from PubChem BioAssay (EPA / NIEHS).
